# Screens as filed in PubChem.
# Only some compounds are listed: those with a hit (about 7% of all), similar ones and a draw of the others.
# PI5P4K alpha inh: blocks human PI5P4K alpha kinase activity | PI5P4Kalpha enzyme, ADP-Glo luminescence, 60 min; hits give low values | P48426 | actives 1.2% (n = 330,000) | AID 652105 | max response, %; active = max response of -50% or lower; inconclusive = between -30% and -50%; inactive = -30% or higher; also: value at the top dose of about 77 µM; % is scaled to controls: 0 for no effect and ±100 for the full control effect
#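 Quantitative HTS of the MLSMR library against PI5P4Kalpha with substrate. ATP added last at 5 microM final; room temperature, 60 minutes. Remaining ATP depleted, ADP converted and read as luminescence.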
# HP1b chromo inh: inhibitors of HP1-beta chromodomain binding to methylated histone tails; AID 540317; P83916; Potency, µM (titrated, usually from 114 µM), for the others: at the highest dose activity change, negative = inhibition, usual class: inhibitors; AlphaScreen HP1-beta / biotin-H3K9me3 peptide binding; actives 0.56% (n = 390,000); also: potency is read from the fitted curve at half-maximal effect; nearly all actives have a fitted effect of over 70% in size
#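 AlphaScreen: HP1-beta (50 nM) preformed 30 min with biotin-H3(1-18)K9me3 peptide (50 nM) in PBS pH 7.4, 0.01% Tween-20. Compound added for 30 min at RT, then streptavidin donor/nickel chelate acceptor beads (10 ug/mL) for 30 min.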
# JMJD2A Tudor inh: JMJD2A Tudor domain (human) inhibition; AlphaScreen JMJD2A-Tudor / H3K4me3 peptide binding; O75164; AID 504339; Potency, µM (titrated, usually from 114 µM), inactives show at the highest dose activity change, negative = inhibition, usual class: inhibitors; actives 4.4% (n = 390,000); also: potency is read from the fitted curve at half-maximal effect; % is scaled to controls: 0 for no effect and ±100 for the full control effect; nearly all actives have a fitted effect of over 50% in size
# PLK1 PBD block: PLK1 (human) polo-box domain binding inhibition; Potency, µM, without a hit: max response, negative = inhibition, actives largely listed as inhibitors; actives 2.8% (n = 360,000); Plk1 PBD binding of FITC phosphopeptide, fluorescence polarization; P53350; also: potency is read from the fitted curve at half-maximal effect; series mostly up to about 57 µM; % is scaled to controls: 0 for no effect and ±100 for the full control effect; nearly all actives have a fitted effect of over 65% in size
# GCN5L2 inh: blocks human GCN5L2 histone acetyltransferase; Q92830; GCN5L2 HAT assay, ThioGlo1 CoA-SH fluorescence; Potency, µM (highest dose often 58.9 µM), for the others: at the top dose activity change, negative = inhibition, hits mostly inhibitors; actives 0.21% (n = 390,000); AID 504327; also: potency is read from the fitted curve at half-maximal effect; % is scaled to controls: 0 for no effect and ±100 for the full control effect
#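 qHTS, 1536-well. 20nM enzyme, pH 7.5 HEPES/EDTA/Tween-20 buffer; 15 min compound preinc., RT. Start: 75uM H3(1-25), 70uM AcCoA, 50uM ThioGlo1. Read Ex340/Em540 at t=0 (autofluorescence flag) and t=20 min.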
# BAZ2B block: inhibitors of human BAZ2B bromodomain; Q9UIF8; AlphaScreen BAZ2B-H3K14Ac peptide displacement; Potency, µM (highest dose often 114 µM), inactives show top-dose activity change, negative = inhibition, actives largely listed as inhibitors; actives 4.4% (n = 360,000); AID 504333; also: potency is read from the fitted curve at half-maximal effect; % is scaled to controls: 0 for no effect and ±100 for the full control effect; nearly all actives have a fitted effect of over 60% in size
#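 AlphaScreen luminescence quantifies BAZ2B engagement of H3K14Ac peptide; the protein and biotinylated peptide are both at 50 nM final, buffer PBS pH 7.4 with 0.01% Tween-20, all steps at room temperature.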
# * = called active by the depositor; u = inconclusive; x = no result given; ! = not active in a repeat; [ ] = another dose, or the depositor's remark. Unless noted, calls follow the shape of the dose curve; as a rule, active = well fitted curve in the direction sought with a large enough effect; inconclusive = small, poorly fitted or top-dose-only effect, or another doubt; inactive = no such curve, though single readings can be large; an effect the other way counts as inactive or inconclusive.
SMILES,PI5P4K alpha inh,HP1b chromo inh,JMJD2A Tudor inh,PLK1 PBD block,GCN5L2 inh,BAZ2B block
O=C1c2ccccc2C(=O)N1c1cc(=O)c2ccccc2[nH]1,x,x,-26%,x,x,x
CCNc1nc(NCC)nc(NC(N)=S)n1,2,16%,-8%,-12%,-2%,-5%
C=CCC(Nc1ccccc1)c1ccc(OC)c(OC)c1 (stereo not drawn),x,x,x,x,-3%,-13%
CC(C)NC(=O)Cn1cc(C(=O)C2CC2)c2ccccc21,0,-19%,-23%,u,0%,-2%
CC(/C=N/N1CCN(Cc2ccccc2)CC1)=C\c1ccccc1,0,u,45µM*,-6%,-4%,50µM*
CN(C)CCn1c(=S)[nH]c2ccccc2c1=O,2,u,50µM*,1%,2%,-1%
Cc1ccc2c(c1)N(CC(=O)NCCCc1ccccc1)C(=O)c1cccnc1O2,-7,35%,-6%,-1%,40µM*,-6%
CC1(C)CSC(=NCCc2ccccc2)N1,2,-3%,-16%,-15%,-16%,10%
O=C(CSc1nnc(COc2ccccc2)o1)Nc1nccs1,-13,64%,-34%,-10%,0%,79µM*
O=C(Nc1ccccc1C(=O)O)c1cccc(S(=O)(=O)Nc2ccc(Br)cc2)c1,-4,-7%,-21%,u,-26%,-2%
O=C1CCc2cc(S(=O)(=O)NCc3ccccc3)ccc2N1,x,x,-11%,x,x,x
Nc1nc(NC(=O)CCC(=O)O)nn1-c1ccccc1,9,19%,22µM*,2%,-14%,50µM*
Cc1ccc(Nc2c(-c3ccccn3)nc3cccc(C)n23)cc1,-1,u,-35%[11.4 µM],u,-6%,16µM*
Clc1ccc(-c2csc(=Nc3cccnc3)n2CCCn2ccnc2)cc1Cl,-7,u,40µM*,-23%,-4%,11µM*
CC(=O)Nc1ccc(NC(=O)CSCc2ccccc2Cl)cc1,-16,35%,-18%,-20%,x,x
Cc1ccccc1CN1CCc2c(OCC(=O)N3CCCCC3)cccc2C1=O,-11,-16%,u,30µM*,0%,-34%
Cc1ccc(S(=O)(=O)n2ccc3c(OCCOCCSCC(NC(=O)OC(C)(C)C)C(=O)O)cccc32)cc1 (stereo not drawn),-6,-8%,-33%,-24%,-10%,50µM*
COc1ccc(NC(=O)c2ccc3c(c2)c(C)c(C)n3Cc2ccc(F)cc2)c(OC)c1,x,18%,u,x,u,-32%
N=C1SC(c2ccccc2)C(=O)N1c1ncc(Cc2ccccc2)s1 (stereo not drawn),-56*,32%,-19%,-20%,-5%,-3%
Cn1c(=O)c(C(=O)CN2CCc3ccccc32)c(N)n(Cc2ccccc2)c1=O,-19,-4%,50µM*,30µM*,4%,6%
Cc1ccc(-n2c(N)c(-c3nc4ccccc4n3C)sc2=S)cc1,x,u,u,5.3µM*,-18%,u
COc1cccc(-n2nnnc2SCC(=O)Nc2ccccc2OC)c1,0,39%,-7%,-1%,-2%,-9%
Cc1ccc(-c2cc(C(=O)OCC(=O)N(C)C3CCS(=O)(=O)C3)c3ccccc3n2)c(C)c1 (stereo not drawn),2,18%,-26%,-5%,-17%,-26%
O=C(CSc1nnc(C2COc3ccccc3O2)o1)Nc1nccs1 (stereo not drawn),2,48%,79µM*,-1%,1%,40µM*
Cc1cc(C)c(S(=O)(=O)Nc2cc(SCC(=O)O)c(O)c3ccccc23)cc1C,-60*,-95%,22µM*,1.5µM*,17%,40µM*
SMILES,PI5P4K alpha inh,HP1b chromo inh,JMJD2A Tudor inh,PLK1 PBD block,GCN5L2 inh,BAZ2B block
CC(C)c1ccc(NC(=O)C(c2ccccc2)N(C)C(=O)CCc2c[nH]c3ccccc23)cc1 (stereo not drawn),0,3%,u,0%,x,x
COc1ccc(CNC[C@@H](CCCCN(C)Cc2ccc(OC)cc2)N2C[C@H](c3ccccc3)N(CCc3ccc(Cl)c(Cl)c3)C(=O)C2=O)cc1,u,-9%,40µM*,-7%,-6%,u
CCc1ccccc1NC(=O)CCNS(=O)(=O)c1ccc2c(c1)CCN2C(=O)C1CC1,x,23%[57 µM],-10%,x,3%,2%
COCCNC(=O)CN(C(=O)CCC(=O)Nc1ccccn1)c1cc(C)ccc1C,-3,23%,-6%,-12%,-9%,5%
O=S(=O)(O)c1ccc(O)c2cc(Nc3ccccc3)ccc12,-105*,2µM*,2.8µM*,4.7µM*,x,x
COc1ccccc1-n1c(SCC(=O)O)nc2c(sc(=S)n2-c2ccccc2C)c1=O,0,26%,-4%,-15%,-1%,-1%
NC(=O)CSc1nnc(-c2ccccc2)c(-c2ccccc2)n1,-3,31%,2%,-9%,3%,-12%
COc1ccc(N2C(=O)C3CC=C(Cl)CC3C2=O)cc1 (stereo not drawn),x,14%,-9%,-2%,0%,-4%
COC(=O)CSc1nc(-c2ccccc2)cc(-c2ccco2)c1C#N,x,9%,u,-9%,-8%,71µM*
Cc1ccc2[nH]c(O)c(N=Nc3ccccc3C)c2c1,1,71µM*,u,-5%,-13%,u
O=C(Nc1nnc(Cc2ccccc2)s1)C1CCN(C(=O)c2cccs2)CC1,x,12%,-17%,x,x,x
CCOC(=O)c1ccc(NC(=O)c2c(N)n(Cc3ccccc3)c(=O)[nH]c2=O)cc1,-4,35%,-21%,-12%,x,x
COc1ccccc1OCC(O)CN1C(=O)NC(C)(C)C1=O (stereo not drawn),3,21%,u,27µM*,-10%,-1%
C=C(C)COc1ccc2c(CC)cc(=O)oc2c1,-22,36%,20µM*,13µM*,1%,71%
COc1ccc(CCNCC(=O)Nc2ccc(C)c(S(=O)(=O)N(C)C)c2)cc1,3,u,0.79µM*,-13%,-6%,50µM*
Cc1ccc(Nc2c(-c3ccccn3)nc3ccc(Br)cn23)cc1,x,34%,u,x,-2%,-33%
Cc1ccc(S(=O)(=O)Nn2c(C)ccc2C)cc1,-58*,0%,50µM*,-19%,-18%,u
CCOc1cc(C(=O)Nc2cc3c(cc2N2CCOCC2)n(C)c(=O)n3C)cc(OCC)c1OCC,-1,17%,25µM*!,13µM*,-5%,-33%
